Source: PubChem BioAssay (National Center for Advancing Translational Sciences (NCATS))
Most compounds without a hit are left out; they make up all but 2.7% or so of the library.
FBPA coupling cs: inhibits coupling enzyme system, counter-screen for aldolase hits; actives 0.67% (n = 290,000); AID 2472; coupling enzyme system counterscreen, AmpLite Red fluorescence; activity change, negative = inhibition, % at 58.2 µM, hits read low; in the data active = activity change below about -30%
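First, compound is pin-transferred into glyceraldehyde-3-phosphate coupling-enzyme reagent at 57.5 uM final and held 10 min at RT. Next, substrate, coupling system and AmpLite Red are added. After 20 min RT, fluorescence (525/598 nm) is read.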
Tau fibril ThT: tau fibrillization inhibition (ThT binding) | recombinant tau K18 P301L, heparin-induced fibrillization, ThT fluorescence | Potency, µM (series often up to 57.4 µM), for inactives: at the highest dose activity, negative = inhibition, hits mostly inhibitors | P10636 | actives 2.1% (n = 270,000); note: potency is the fitted concentration of half-maximal effect; nearly all actives have a fitted effect of over 55% in size
Target sequence (P10636 561-689 P618L limits assumed): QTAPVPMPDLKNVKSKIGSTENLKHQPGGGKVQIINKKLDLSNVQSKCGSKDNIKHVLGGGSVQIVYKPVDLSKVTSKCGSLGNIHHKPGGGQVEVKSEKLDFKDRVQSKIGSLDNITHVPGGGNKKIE
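Tau K18 P301L fragment (15 uM unlabeled plus 0.24 uM Alexa 594-labeled) in 100 mM sodium acetate pH 7 with compound, fibrillization induced by 20 uM heparin for 6 hr at 37 C. Thioflavin T (30 uM) added, fluorescence read after 1 hr (ex 450, em 510 nm).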
Tau fluor counter: counter-screen for tau fibril formation inhibitors; tau K18 P301L (four-repeat tau fragment) Alexa594 fluorescence, heparin fibrillization; Potency, µM (doses to about 57.7 µM), for the others: at the top dose activity change, negative = decrease; actives 0.93% (n = 280,000); AID 1463; note: potency is the fitted concentration of half-maximal effect; nearly all actives have a fitted effect of over 55% in size
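Human K18 P301L tau (15 uM unlabeled plus 0.24 uM Alexa 594-labeled, final) in 100 mM sodium acetate pH 7 was mixed with compound and 20 uM heparin and incubated 6 hr at 37 C.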
Tau FP inhib: tau fibrillization inhibition (FP). P10636. K18 P301L tau heparin fibrillization, Alexa594 FP, 6 h. Potency, µM (top dose mostly 57.7 µM), for inactives: top-dose activity, negative = inhibition, most hits filed as inhibitors. actives 0.39% (n = 280,000). AID 1468; note: potency is the fitted concentration of half-maximal effect; nearly all actives have a fitted effect of over 55% in size
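Recombinant K18 P301L […], labeled with Alexa 594 at 0.24 uM over 15 uM unlabeled; heparin inducer 20 uM final; 37 C, 6 hr; FP endpoint.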
Numbers without * were called inactive; ? = inconclusive; . = no result given; [ ] = dose if it differs, or a comment. Unless noted, calls come from the whole dose curve; as a rule, active = well fitted curve in the direction sought with a large enough effect; inconclusive = small, poorly fitted or top-dose-only effect, or another doubt; inactive = no such curve, though single readings can be large; an effect the other way counts as inactive or inconclusive. % is set by controls: 0 for no effect and ±100 for the full control effect.

SMILES	FBPA coupling cs	Tau fibril ThT	Tau fluor counter	Tau FP inhib
N#Cc1cc[n+](CC(=O)c2ccc(NC(=O)c3ccccc3)cc2)cc1	0.6	?	-23.6%	5.2%
Cn1nnc(NC(=O)c2ccco2)n1	-0.2	-0.8%	2.1%	-1.5%
O=C1Cc2ccccc2C(=O)N1OCc1ccc(Cl)cc1	-41.8*	-7.9%	-6.1%	5.8%
O=C(NN1C(=O)C2C(C1=O)C1C=CC2C12CC2)c1ccncc1 (configuration not stated)	13.1	10µM*	?	?
COC(=O)CCC(=O)OC1(C)C(=O)C=C2C=C(C3CC3)N(Cc3ccco3)C=C2C1=O (configuration not stated)	-29.3	?	-5.5%[11.6 µM]	2.9%[11.6 µM]
CC(C)c1ccc2nc3sc(C(=O)N4CCc5ccccc5C4)c(N)c3cc2c1	-1.3	12.6µM*	?	8.3%
CCOC(=O)c1cccc(NS(=O)(=O)c2ccc3[nH]c4c(c3c2)CCCC4)c1	.	-1.1%	10µM*[quencher]	-2.1%
CCOC(=O)CSc1nc2ccc(N3CCOCC3)cc2c(=O)n1Cc1ccc2c(c1)OCO2	-31.1*	?	?	8.8%
CCCC(=O)Nc1nc(C)c(-c2csc(Nc3ccccc3OC)n2)s1	0.8	12.6µM*	15.8µM*[quencher]	19.7%
O=C(Nc1cnn(Cc2ccc(Cl)cc2Cl)c1)c1cc(-c2cccs2)on1	1.6	-3.5%	-26.7%	-9.2%
CCOc1cc(CNC(=O)c2ccc(Cn3c(=O)c4cccn4c4cccnc43)cc2)ccc1OC	.	0.7%	-22.0%	?
O=C1[C@H]2[C@H]3[C@H](O)[C@H](O)C/C(=N/OCc4ccccc4)[C@@H]3CC[C@@H]2C(=O)N1Cc1ccccc1	3.2	0.2%[11.5 µM]	-4.4%[11.6 µM]	4.4%[11.6 µM]
C/C(=N/Nc1cc(-c2ccccc2)nc(-c2ccccc2)n1)c1ccc(O)cc1	-5.5	?	7.08µM*[quencher]	?
CCOC(=O)c1c(C)oc2c1c(C(c1cccnc1)N1CCOCC1)c(O)c1ccccc12 (configuration not stated)	-44.1*	17.8µM*	?	-4.8%
COC(=O)c1scc(-c2ccc(C)cc2)c1S(=O)(=O)Nc1ccc(OC(F)(F)F)cc1	.	2.5%	0.3%	-10.7%
CCN(CC)S(=O)(=O)c1cccc(C(=O)NCC2CCCO2)c1 (configuration not stated)	-10.6	-5.4%	-2.5%	-1.8%
CC(=O)Nc1ccc(Nc2ncnc3c2c(-c2ccccc2)cn3-c2ccc(C)c(Cl)c2)cc1	.	-17.4%	?	?
COc1ccccc1NC(=O)NCc1cccn1Cc1ccccc1	.	-1.9%	-20.0%	-3.4%
O=[N+]([O-])c1ccc(-c2c[nH]c(=S)[nH]2)cc1	3.1	25.1µM*	?	?
Nc1ccc(Br)c2c1C(=O)c1ccccc1C2=O	-4.2	5.01µM*	?	3.0%
CCOc1ccc(CN(CC)C(=O)c2ccc3c(c2)[nH]c(=O)c(=O)n3CC)cc1OC	-0.2	.	.	.
CCCCCC1CC1C(=O)N/N=C/c1ccc(N(C)C)cc1 (configuration not stated)	.	15.8µM*	?	4.1%
CC(C)c1nn2c(=O)cc(COC(=O)c3ccc(NC(=O)C4CCCCC4)cc3)nc2s1	.	2.6%	3.5%	-1.5%
Brc1ccc(-c2cn3c(n2)CCc2ccc4cccnc4c2-3)cc1	-30.5*	?	-17.7%	1.0%
COc1ccc(-n2nc3c(c2NC(=O)C(=O)NCc2ccccc2)CSC3)cc1	.	?	-5.5%	-9.5%
SMILES	FBPA coupling cs	Tau fibril ThT	Tau fluor counter	Tau FP inhib
O=C1/C(=N\S(=O)(=O)c2cccs2)C([n+]2ccc(CCCc3ccccc3)cc2)=C([O-])c2ccccc21	-35.1*	2.82µM*	?	3.3%
Cc1ccc(NC(=O)Cn2c(=O)n(Cc3ccc4c(c3)OCO4)c(=O)c3ccccc32)cc1	.	10.5%	-20.7%	-14.6%
Cc1ccc2c(c1)c(=O)c(C(=O)c1ccncc1)cn2CC(=O)Nc1ccccc1Cl	.	-6.1%	-5.7%	3.4%
Cc1cc(SCC(=O)N/N=C/c2ccc(O)c(O)c2)nc2ccccc12	-0.1	.	.	.
NC(=O)CC(NC(=O)c1ccccc1)c1ccc(NCc2ccc(F)c(F)c2)c([N+](=O)[O-])c1 (configuration not stated)	-0.2	.	.	.
Cc1cccc(C(=O)Oc2csc(=S)n2C(=O)c2cccc(C)c2)c1	-0.5	12.6µM*	-24.2%	-14.8%
N#Cc1nc(-c2ccccc2)oc1NCC1CCCO1 (configuration not stated)	0.8	6.8%	3.0%	1.0%
COc1cc(O)c(C(=O)/C=C/c2ccc(OC)c(O)c2)c(OC)c1	-1.9	3.16µM*	?	-1.9%
COc1ccc(NCC(=O)Nc2ccc(Cl)cc2C)c(OC)c1	-10.9	31.6µM*	?	-13.8%
O=S(=O)(c1ccc2nc(Nc3ccc(F)cc3)ccc2c1)N1CCCC1	.	?	?	-13.8%
Cc1cc(C)c(CSc2ncc(-c3ccc([N+](=O)[O-])cc3)[nH]2)c(C)c1	-8.0	5.01µM*	6.31µM*[quencher]	-10.4%
C(=N\Nc1ccccc1)/c1nc2ccccc2s1	1.1	?	12.6µM*[quencher]	?
Nc1c(C(=O)Nc2ccc(OC(F)(F)F)cc2)nnn1Cc1ccccc1	.	4.1%	-1.9%	-5.8%
COc1ccc(OC)c(/C=N/NC(=O)c2cc[n+](CC(=O)c3ccccc3)cc2)c1	-3.2	11.2µM*	?	-7.1%
COc1cc(/C=C2/SC(=NCc3ccccc3)N(Cc3ccccc3)C2=O)ccc1O	1.2	?	10µM*[quencher]	-3.2%
CC(=O)OCCCNc1cc(SCc2ccco2)c2nonc2c1[N+](=O)[O-]	-2.6	7.94µM*	7.08µM*[quencher]	?
O=C(Nc1ccc(-c2csc(Nc3ccccc3)n2)cc1)c1cc([N+](=O)[O-])cc(C(F)(F)F)c1	-3.9	3.55µM*	3.98µM*[quencher]	0.2%
Cc1ccc(C)n1-c1cccc(C(=O)O)c1	-2.4	?	-13.3%	?
O=C(CSc1ccc(-c2ccco2)nn1)N1CCCCC1	-46.5*	?	-17.8%	2.9%
CCc1ccc(NC(=O)CSc2nc3c(c(=O)[nH]2)CN(Cc2ccc(C)cc2)CC3)cc1	.	2.2%	-4.4%	6.6%
COc1ccc(NC(=O)c2ccco2)cc1NC(=O)c1cccc(C)c1OC	.	?	-29.0%	7.0%
CC1=CC(=O)C=C(C)C1=NOS(=O)(=O)c1ccccc1	-87.4*	14.1µM*	?	?
CC(C)Oc1ccc(CNC(=O)CCn2c(=O)c3cccn3c3ccc(F)cc32)cc1	.	-14.0%	?	-7.2%
CCC(=O)C1=C(c2ccccc2)N(C(=O)CC)n2c(nnc2C2CCCCC2)S1	.	-9.5%	-5.9%	-12.7%
COC(=O)c1nn(-c2ccc(OC)cc2)c(=O)cc1Sc1ccc(C)cc1	-10.9	-17.8%	-15.2%	-8.3%
Cc1ccc(OC(=O)CSc2nnc(-c3ccc4c(c3)OCO4)o2)c(C)c1	.	-7.4%	0.5%	?
Cc1cc(C)c(S(=O)(=O)NCC(c2ccc(N(C)C)cc2)N2CCOCC2)c(C)c1 (configuration not stated)	.	?	?	0.9%
O=C(N/N=C1\C(=O)c2cccc3cccc1c23)c1ccc(O)cc1	-0.3	?	?	1.3%
